CYP2C9 inhib: inhibitors of human CYP2C9; 20% of 96,000 active; P11712; inhibition, % at 5 µM; CYP2C9 Supersomes, luciferin-H conversion, luminescence; AID 777;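 active = blocking of liver enzyme CYP2C9 beyond about 50% at 5 µM, limit read from the data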
Measles CPE: protection of cells from measles virus; Measles virus-infected cells, CPE protection, absorbance; 1.5% of 140,000 active; protection (pct of control), % at 4 µM; in the data active = protection mostly above about 24%, no sharp cut-off; inactive = mostly below about 26%
CYP2C9 act: activators of human CYP2C9; P11712; recombinant CYP2C9, luciferin-H conversion, luminescence; stronger effect = higher value; factor 1 = untreated enzyme, 0 = blocked; activation factor at 5 µM; 1.4% of 96,000 active;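 active = activation factor of 2 or more for CYP2C9 at a 5 µM dose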;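 also: 0 = sulfaphenazole-blocked wells and 1 = vehicle-only wells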
CYP2C19 activ: cytochrome P450 2C19 (human) activation; P33261; recombinant CYP2C19, luciferin-H EGE luminescence; stronger effect = higher value; 0 = fully inhibited enzyme, 1 = untreated enzyme; activation factor at 5 µM; 96,000 tested, under 10 active; AID 1025;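 active = activation factor of at least 2 at 5 µM in the primary screen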;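 also: 0 = wells with 2.5 mM tranylcypromine and 1 = vehicle-only wells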
Target sequence (P33261 whole entry, looked up): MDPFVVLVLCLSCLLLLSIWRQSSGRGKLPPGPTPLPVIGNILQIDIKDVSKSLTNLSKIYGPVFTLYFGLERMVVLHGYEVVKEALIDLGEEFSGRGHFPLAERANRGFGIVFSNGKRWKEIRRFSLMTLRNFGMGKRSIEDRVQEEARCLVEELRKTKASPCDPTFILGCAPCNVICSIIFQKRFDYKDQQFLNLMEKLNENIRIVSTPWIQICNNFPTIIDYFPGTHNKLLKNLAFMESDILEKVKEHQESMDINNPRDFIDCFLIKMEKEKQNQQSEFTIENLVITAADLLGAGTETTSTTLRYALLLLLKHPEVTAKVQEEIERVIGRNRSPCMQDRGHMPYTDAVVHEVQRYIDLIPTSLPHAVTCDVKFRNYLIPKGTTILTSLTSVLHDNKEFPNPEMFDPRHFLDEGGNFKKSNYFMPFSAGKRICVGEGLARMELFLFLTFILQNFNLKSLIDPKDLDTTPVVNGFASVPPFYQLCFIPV
CYP2C19 inh: blocks human cytochrome P450 2C19 | CYP2C19 Supersomes, luciferin-H EGE luminescence, 30 min | inhibition, % at 5 µM | 21% of 96,000 active;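 active = CYP2C19 inhibition above a set limit at 5 µM in the primary screen, cut at about 50% in these data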;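 also: plate controls were negative control wells for no effect and 2.5 mM tranylcypromine positive control for full effect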
Active calls of the source: *; nt = no result given. Rows were chosen to be rich in hits. Some 22% of all compounds tested hit in one or more screens of this group.

SMILES	CYP2C9 inhib	Measles CPE	CYP2C9 act	CYP2C19 activ	CYP2C19 inh
Cc1ccc(NC(=O)N2CCc3ccccc3C2)cc1	11.6	4.4	0.9	0.1	92.9*
Cc1cc2nc(C3CCN(C(=S)NCC(C)C)CC3)[nH]c2cc1C	nt	21.0	nt	nt	nt
Cc1ccc(C(=O)NNC(=S)NC(=O)COc2ccccc2)cc1	78.2*	15.1	0.2	0.7	31.6
CN(C)c1ccc(CNC2CC(C)(C)NC(C)(C)C2)cc1	-19.0	10.1	1.2	1.2	-17.4
O=C(Nc1ccc(Oc2ccc(NC(=O)C3CCCO3)cc2)cc1)C1CCCO1 (configuration not stated)	53.9*	17.2	0.5	0.7	26.4
O=C(N/N=C/c1ccccc1O)c1cc(=O)[nH]c2ccccc12	nt	5.0	nt	nt	nt
O=C(CCC1CCCC1)Nc1ccc(OCC(=O)N2CCOCC2)cc1	nt	8.0	nt	nt	nt
C=CCn1c(SCC(=O)N2CCCC2)nc2cc(C(=O)NCC3CCCO3)ccc2c1=O (configuration not stated)	31.2	2.9	0.7	0.9	6.2
CCN(CC)C(=O)CCCOc1ccc(Cl)cc1Cl	21.2	11.8	0.8	0	97.0*
COC(=O)[C@H](CC(C)C)NC(=O)NCCCc1ccccc1	nt	5.0	nt	nt	nt
N#Cc1nc(-c2ccco2)oc1NCc1ccco1	44.5	2.7	0.6	0.8	15.9
CCC(=O)N1CCc2cc(Br)cc(S(=O)(=O)NCc3ccco3)c21	-6.7	17.8	1.1	0.5	52.7*
O=C(/C=C/c1ccccc1)NC(NC(=S)Nc1ccc(Cl)cc1Cl)C(Cl)(Cl)Cl (configuration not stated)	nt	15.3	nt	nt	nt
N#Cc1c(N)n(CCCN2CCOCC2)c2nc3ccccc3nc12	32.0	15.5	0.7	0.1	88.7*
COc1ccc(C(=O)Cc2ccc(OC)c(OC)c2)c(OC)c1	8.6	60.9*	0.9	0	99.0*
O=C(c1ccccc1)c1ccc(N2CCNCC2)cc1	44.2	2.7	0.6	0.2	76.9*
O=C1c2ccccc2C(=O)N1CCCCN(C(=O)c1ccc([N+](=O)[O-])cc1)c1ccc(Cl)cc1	54.2*	5.1	0.5	0.6	39.5
CC(C)C(=O)Nc1cc(S(=O)(=O)Nc2cccc(Cl)c2)ccc1Cl	nt	26.2	nt	nt	nt
Cn1c(N)c(C(=O)c2ccc(F)cc2F)c(=O)n(C)c1=O	nt	16.9	nt	nt	nt
O=C(NCc1cccs1)c1ccccc1[N+](=O)[O-]	nt	25.6	nt	nt	nt
N#CC1=C(SCc2ccccc2)NC(=O)CC1c1ccco1 (configuration not stated)	71.3*	4.7	0.3	0.7	28.2
COC(=O)c1c(-c2ccc(C)cc2)csc1NC(=O)Cc1ccc(OC)c(OC)c1	72.1*	23.5	0.3	0.7	35.0
CCOC(=O)N/N=C(\C)c1ccc(C)c([N+](=O)[O-])c1	nt	6.7	nt	nt	nt
Cc1ccc(CNC(=O)CSc2nc3n[nH]c(C)c3c(=N)n2-c2cccc(C)c2)cc1	53.9*	7.1	0.5	0.3	65.7*
CCCCCn1c(N)c(C#N)c2nc3ccccc3nc21	21.9	10.1	0.8	0.4	61.9*
SMILES	CYP2C9 inhib	Measles CPE	CYP2C9 act	CYP2C19 activ	CYP2C19 inh
CCOC(=O)c1cc2c(ccn2C)n1CC(=O)N1CCN(c2cccc(C(F)(F)F)c2)CC1	-13.5	5.3	1.1	1.1	-10.6
Cc1ccc(N2CC(C(=O)N3CCN(c4ccccc4)CC3)CC2=O)cc1 (configuration not stated)	-3.3	9.8	1	1	4.9
O=C1c2ccccc2C(=O)C1c1ccnc2ccccc12	nt	1.0	nt	nt	nt
O=C(Nc1ccncc1)c1cccs1	52.2*	5.3	0.5	0.5	47.1
CN(CCNC(=O)Cn1c(=O)sc2ccccc21)Cc1ccccc1	-10.1	7.3	1.1	0.6	40.2
CCOC(=O)/C(C#N)=c1/s/c(=C2\C=Cc3ccccc3N2CC)c(=O)n1CC	41.7	5.1	0.6	0.4	57.5*
CC1(C(=O)CSc2n[nH]c(-c3ccccc3Cl)n2)CCC(=O)O1 (configuration not stated)	-4.5	19.1	1	0.8	24.6
N#Cc1c(N)oc(-c2ccco2)c1-c1ccco1	64.2*	9.0	0.4	0.8	22.2
O=C(COC(=O)[C@H](Cc1ccccc1)NC(=O)c1cccs1)NC1CCCCC1	nt	14.1	nt	nt	nt
COC(=O)c1ccc(NC(=O)CSCc2ccc(C)cc2)cc1	89.8*	11.0	0.1	0.2	75.1*
N#CC1=C(N)Oc2n[nH]c(-c3ccccc3)c2C1c1ccncc1 (configuration not stated)	88.8*	8.8	0.1	0.2	84.8*
Cc1c(C(=O)NCc2ccc3c(c2)OCO3)sc2nc(-c3ccc(F)cc3)cn12	-4.8	8.8	1	1.1	-6.7
Cc1onc(COc2ccccc2O)c1Br	9.6	13.9	0.9	0.3	72.7*
COc1c(C(C)C)cc(NC(C)=O)cc1C(C)C	25.1	11.5	0.7	0.1	88.7*
COC(=O)c1cc(=O)n(Cc2ccc3c(c2)OCO3)c(=Nc2ccc(F)cc2)s1	15.6	5.0	0.8	0.9	8.5
Cc1nc2sc(C(c3cccs3)N3CC(C)CC(C)C3)c(O)n2n1 (configuration not stated)	-14.4	14.8	1.1	0.3	67.4*
C=CCc1ccc(OCC(O)CN2CCN(Cc3ccc(Cl)cc3)CC2)c(OC)c1 (configuration not stated)	nt	18.9	nt	nt	nt
Cc1ccc(NC(=O)CCc2ccc(S(=O)(=O)NC3CCCCC3)cc2)cc1	41.4	31.3	0.6	0.8	22.1
COc1ccccc1-c1noc(-c2ccccc2)n1	7.1	6.6	0.9	0.5	52.5*
N#CC(C(=O)OCc1ccccc1)c1nc2ccccc2nc1N1CCOCC1 (configuration not stated)	39.7	6.3	0.6	0.5	50.3*
COc1ccc(C(=O)Nc2ccc3c(c2)nc2n3CCSC2)cc1	33.3	1.8	0.7	0.7	27.8
Cc1ccc(-c2cc(C(F)F)nc(N3CCC(C)CC3)n2)cc1	54.7*	3.6	0.5	0.9	12.3
CC1=C(C(=O)OC2CCCCC2)C(c2ccco2)n2ncnc2N1 (configuration not stated)	52.2*	15.3	0.5	0.3	72.7*
N#Cc1nc(COc2cccc(Cl)c2)oc1NCc1ccco1	84.7*	6.5	0.2	0.5	50.4*
Cc1ccc(C(=O)CN(C(=O)c2ccc(Cl)cc2)N2C(=O)c3ccccc3C2=O)cc1	43.4	26.1	0.6	0.9	9.7
Cc1cccn2c1nc(=S)n2C(=O)c1ccco1	nt	7.1	nt	nt	nt
C=C(c1ccc(OCCO)cc1)c1ccc(OCCO)cc1	32.9	1.3	0.7	0.7	27.5
Cc1nn(C)c(=O)n1-c1ccc(OCc2ccccc2)cc1	33.2	6.9	0.7	0.4	56.5*
Cc1ccnc(SCCn2c(N3CCN(Cc4ccccc4)CC3)nc3c2c(=O)[nH]c(=O)n3C)n1	77.5*	4.6	0.2	0.2	83.0*
O=C(CS(=O)(=O)c1ccccc1)Nc1ccc(Br)cn1	nt	19.8	nt	nt	nt

Bioassay records (PubChem BioAssay)
